The values below come from PubChem BioAssay (NCATS).

Test [1] can be described thus: Quantitative highthroughput screen to assess conditional lethalithy of P12 Ichikawa cells grown in Human Plasma-Like Medium with dialyzed fetal bovine serum (HPLM+ds) (AID 1963879). Also: nearly all actives have a fitted effect of over 35% in size. Also: potency is read from the fitted curve at half-maximal effect. As to viability: series mostly up to about 46 µM. The following applies: Potency: viability. In a few lines:
(§1)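 Each medium arm—HPLM with 10% dialyzed FBS, or RPMI1640 with 5 mM glucose and 10% untreated or dialyzed FBS—was screened against an 11-point, 3-fold compound titration for 48 h at 37 °C, with CellTiter-Glo luminescence as endpoint.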

Test [2] is described as follows: Quantitative highthroughput screen to assess conditional lethalithy of P12 Ichikawa cells grown in RPMI1640 with dialyzed fetal bovine serum (RPMI+ds) (AID 1963880). Also: nearly all actives have a fitted effect of over 35% in size. Also: potency is read from the fitted curve at half-maximal effect.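 As to viability: 100% = DMSO wells and 0% = empty wells on each plate.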 The following applies: Potency: P12-Ichikawa viability. The procedure, abridged:
as §1

Test [3] can be described thus: Quantitative highthroughput screen to assess conditional lethalithy of P12 Ichikawa cells grown in RPMI1640 with untreated serum (RPMI+s) (AID 1963881). Also: nearly all actives have a fitted effect of over 35% in size. Also: potency is read from the fitted curve at half-maximal effect.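 As to viability: series mostly up to about 46 µM; 100% = DMSO wells and 0% = empty wells without cells.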 Particulars: Potency: viability. The procedure, abridged: as §1
Test [4] in a line: Quantitative highthroughput screen to assess conditional lethalithy of SEM cells grown in Human Plasma-Like Medium with dialyzed fetal bovine serum (HPLM+ds) (AID 1963882). Also: nearly all actives have a fitted effect of over 35% in size. Also: potency is read from the fitted curve at half-maximal effect. As to viability: series mostly up to about 46 µM. In a few lines:
as §1

A short description of test [5]: Quantitative highthroughput screen to assess conditional lethalithy of SEM cells grown in RPMI1640 with unreated serum (RPMI+s) (AID 1963883). Also: nearly all actives have a fitted effect of over 35% in size. Also: potency is read from the fitted curve at half-maximal effect.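 As to viability: 100% = DMSO wells and 0% = empty wells without cells.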 In a few lines: as §1
A short description of test [6]: Quantitative highthroughput screen to assess conditional lethalithy of SEM cells grown in RPMI1640 with dialyzed fetal bovine serum (RPMI+ds) (AID 1963884). In a few lines: as §1
A short description of test [7]: Quantitative highthroughput screen to assess conditional lethalithy of NOMO1 cells grown in Human Plasma-Like Medium with dialyzed fetal bovine serum (HPLM+ds) (AID 1963878). The procedure, abridged:
as §1

A short description of test [8]: Cellular viability qHTS for adrenocortical cancer (ACC) cell line SW-13 (AID 1963989).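 Also: cells grown in serum-free medium with ITS supplement; % is scaled to controls: 0 for no effect and ±100 for the full control effect; nearly all actives have a fitted effect of over 65% in size.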 The following applies: SW-13 ACC cells viability, CellTiter-Glo, 48 h; activity (max response): hits give low values. The procedure, abridged: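 IC50 and maximal-response values come from four-parameter logistic fits of titration data. SW-13 cells in serum-free medium received compounds (up to 46 uM final) for 48 h before CellTiter-Glo luminescence.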
A general note: qHTS replaces the single test concentration by a dilution series.

A short description of test [9]: Cellular viability qHTS for adrenocortical cancer (ACC) cell line NCI-H295R (AID 1963990).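 Also: 0% = DMSO only wells and -100% = full killing with cytotoxic reference compound; nearly all actives have a fitted effect of over 60% in size.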 In a few lines:
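Adrenocortical carcinoma cells, suspended at 300 000 cells/mL in serum-free DMEM plus ITS, rested overnight before pin transfer of compound. After two days' incubation, ATP-dependent luminescence was recorded and curve-fitted.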

Records with an inconclusive call do not appear. Values without a mark were called inactive. The source made the active and inactive calls. Calls follow the shape of the dose curve; as a rule, active = well fitted curve in the direction sought with a large enough effect; inconclusive = small, poorly fitted or top-dose-only effect, or another doubt; inactive = no such curve, though single readings can be large; an effect the other way counts as inactive or inconclusive.

For the molecule `CN[C@H]1[C@@H](O[C@@H]2[C@H](O[C@@H]3[C@@H](O)[C@@H](O)[C@@H](N=C(N)N)[C@@H](O)[C@@H]3N=C(N)N)O[C@H](C)[C@@]2(O)C=O)O[C@@H](CO)[C@@H](O)[C@H]1O`, the Potency entry in [1], in test [2], in test [3], in test [4], in test [5] and in [6] was “inactive” throughout.
Take `O=C(O)C[C@H](O)C[C@H](O)C=Cc1c(C2CC2)nc2ccccc2c1-c1ccc(F)cc1`: the Potency is 20.9 µM (active) in test [7], 4.18 µM (active) in test [2], 3.72 µM (active) in [3] and 11.8 µM (active) in test [5].
In the case of `COc1ccc(Nc2nccc(NCCO)n2)cc1`, the Potency result in [1], in test [2], in [3], in test [4], in test [5] and in test [9] was “inactive” throughout. For the same molecule, the activity (max response) in test [8] was 5.92%.
Regarding `C=CC[C@@H]1C=C(C)C[C@H](C)C[C@H](OC)[C@H]2O[C@@](O)(C(=O)C(=O)N3CCCC[C@H]3C(=O)O[C@H](C(C)=C[C@@H]3CC[C@H](O)[C@H](OC)C3)[C@@H](C)[C@@H](O)CC1=O)[C@@H](C)C[C@@H]2OC`, the Potency is 4.18 µM (active) in [7]; 6.62 µM (active) in test [2]; 6.62 µM (active) in test [3]; 3.32 µM (active) in test [4]; 1.48 µM (active) in test [5].
Regarding `CCC(=O)NC[C@H](Cc1ccc(OCCc2nc(-c3ccccc3)oc2C)cc1)NC(C)=CC(=O)c1ccc(C(F)(F)F)cc1`, the figures for the Potency in test [1], in test [2] and in [3] were 10.5 µM (active), 16.6 µM (active) and 16.6 µM (active), respectively.
Regarding `CCNC(=O)CCCC=CC[C@@H]1[C@H](C=CC(O)CCc2ccccc2)[C@@H](O)C[C@@H]1O` (stereo not given in full), the Potency entry in test [1], in test [2], in [3], in test [4], in test [5] and in test [6] was “inactive” in each case.
In the case of `Clc1ccc2ncc(-c3cccc(NC4CNC4)n3)n2c1`, the Potency in [7] was 20.9 µM (active); in test [3] it was 23.5 µM (active). In addition, the activity (max response) in test [8] is 12.3%. Besides, the Potency result in [9] was “inactive”.
